In PubChem BioAssay AID2108 (National Center for Advancing Translational Sciences (NCATS), 2009):
Records with an inconclusive call do not appear. Calls of active or inactive are those of the source. The call rests on the fitted dose curve; in most records, active means well fitted curve in the direction sought with a large enough effect; inconclusive means small, poorly fitted or top-dose-only effect, or effect the other way, or another doubt; inactive means no such curve, though single readings can be large or run the other way. Non-standard residues stand in square brackets, D forms with d. Residues, ends and D or L forms follow the SMILES beside them. *: point of attachment. Nle = CCCC[C@H](N)C(=O)O; Boc = CC(C)(C)OC(=O)*

target: Alpha-galactosidase A (Homo sapiens) (UniProt P06280); assay: Confirmation of Inhibitors of Human alpha-Galactosidase Using Spleen Homogenate; conditions: alpha-galactosidase enzyme activity; series mostly up to 56.2 µM; activity change: at the top concentration; further: 0% is about no effect
Sequence (P06280 32-429 limits assumed): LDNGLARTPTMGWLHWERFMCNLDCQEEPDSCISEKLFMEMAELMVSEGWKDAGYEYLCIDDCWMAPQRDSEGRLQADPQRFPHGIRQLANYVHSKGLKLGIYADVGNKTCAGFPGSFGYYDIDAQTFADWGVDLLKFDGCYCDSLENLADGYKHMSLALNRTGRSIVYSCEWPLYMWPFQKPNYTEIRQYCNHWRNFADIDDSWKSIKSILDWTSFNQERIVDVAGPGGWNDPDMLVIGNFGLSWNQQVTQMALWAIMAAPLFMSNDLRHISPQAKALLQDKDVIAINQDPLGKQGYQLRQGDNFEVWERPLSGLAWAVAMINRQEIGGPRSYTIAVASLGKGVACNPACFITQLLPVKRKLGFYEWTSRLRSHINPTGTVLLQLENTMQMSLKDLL
Source text: NIH Chemical Genomics Center [NCGC]
NIH Molecular Libraries Probe Production Centers Network [MLPCN]
Assay Submitter (PI): Wei Zheng
Alpha-galactosidase is a homodimeric glycoprotein that hydrolyzes the terminal alpha-galactosyl moieties from glycolipids and glycoproteins. Deficiency of this enzyme results in Fabry Disease with progressive accumulation of globotriaosylceramide and other glycosphingolipids in vascular endothelial cells that causes renal failure, myocardial infarction and stroke, and premature death in patients. It has been reported that the improper folding and trafficking of alpha-galactosidase resulting from genetic mutations may account for a significant number of Fabry patients. […] We optimized this alpha-galactosidase assay in 1536-well plate format for identification of novel small molecule inhibitors or activators with structures other than the sugar analogs in order to develop new pharmacological chaperones. In particular, this assay is directed towards discovering compounds active in more natural setting, tissue homogenate, that may have been missed by screens of the purified enzyme under more stringent conditions. This assay attempted to confirm hits from the primary screening.
NCGC Assay Protocol Summary:
This is a fluorogenic enzyme assay with 4-methylumbelliferyl-alpha-D-galactopyranoside as the substrate and human spleen homogenate containing alpha-galactosidase as the enzyme preparation. Upon hydrolysis of this fluorogenic substrate, the resulting product, 4-methylumbelliferone (which excites at 365 nm and emits at 440 nm) can be detected by a fluorescence plate reader. Data were normalized to the controls for basal activity (without enzyme) and 100% activity (with enzyme). The AC50 values were determined from concentration-response data modeled with the standard Hill equation.
Assay buffer: 50 mM citric acid (titrated with potassium phosphate to pH 5.0), 0.01% Tween-20 (pH 5.0 is an optimal condition for this enzyme assay)
1536-well assay protocol for the alpha-galactosidase from human spleen homogenate:
(1) Add 2 ul/well spleen homogenate (1 ug)
(2) Add 23 nL compounds in DMSO solution. The final titration was 0.5 nM to 58 uM.
(3) Add 2 ul of substrate (1 mM final)
(4) Incubate at 37C for 40 min
(5) Add 2 ul stop solution (1M NaOH and 1M Glycine mixture, pH 10)
(6) Detect the assay plate in a ViewLux plate reader (PerkinElmer) with Ex=365 nm and Em=440nm.
Keywords: Alpha-galactosidase, Fabry Disease, pharmacological chaperone, chaperone therapy, high throughput screening, alpha- galactosidase inhibitor, MLSMR, MLSCN, NIH Roadmap, qHTS and NCGC

Activity change, inactive:
CCCC[C@H](NC(=O)[C@@H]1CCCN1C(=O)[C@H]1CCCN1C(=O)[C@H](Cc1ccccc1)NC(=O)[C@@H](Cc1c[nH]c2ccccc12)NC(=O)[C@H](C)NC(=O)[C@H](CCCN=C(N)N)NC(=O)OC(C)(C)C)C(N)=O (Boc-RA[dW]F[dP]P[Nle]-NH2) 1.41%
COc1ccc2cc(C#N)c(=O)oc2c1 -0.469%
Cc1ccc(N/N=C2\CCS(=O)(=O)c3sccc32)cc1 1.34%
CCOC(=O)c1cc2c(=O)n3cccc(C)c3nc2n(CCCOC)c1=NC(=O)c1cccnc1 16.7% [at 23.6 µM]
O=c1[nH]c2ccccc2nc1/C=C/c1ccc2c(c1)OCO2 5.28%
CC(C)Cn1c(SCC(=O)N2CCCCC2)nc2ccccc2c1=O 2.74% [at 23.6 µM]
Nc1c(NCCN2CCCCC2)c2ccccc2oc1=O -3.82%
COc1ccc(S(=O)(=O)N2CCN(C(=O)COc3ccc4c(C)cc(=O)oc4c3)CC2)cc1 9.75%
COc1ccc2nc3c(cc2c1)Cn1c-3nc2ccccc2c1=O 21%
Cc1nc(-n2nnc(CO)c2CO)nc2c1CCC2 8.66%
OCCN1CC(O)C(O)C(O)C1CO (stereo not given) -3.46%
COc1ccc(S(=O)(=O)N2CCOCC2)cc1 0.0857%
Nc1ccccc1N=Cc1ccc(-c2cccc(Cl)c2)o1 8.41%
Cc1cc(NC(=O)C(C)(C)C)cc(-c2nc3ncccc3o2)c1O -4.83%
COC(=O)CSc1cc([N+](=O)[O-])ccc1NC(=O)OC 6.45% [at 23.6 µM]
CCOc1cc(CNc2ccc(O)cc2)cc(Cl)c1OCc1ccccc1 -8.01%
Cc1cccc(S(=O)(=O)c2c(N)n(-c3ccccc3)c3nc4ccccc4nc23)c1 18.9% [at 23.6 µM]
O=S(=O)(c1ccc(-c2ccccc2)cc1)N1CCOCC1 11.5%
CC/C(=N\NC(=O)c1c(C)nc2ccccn12)c1ccc(Cl)cc1 -11.9%
COc1ccc(C2C3=C(CCCC3=O)N(CC(=O)O)C3=C2C(=O)CCC3)cc1Cl 25.7%
Cc1ccc(CNc2ccc(N3CCOCC3)cc2)cc1 -4.12%
Cc1c(Nc2c3ccccc3nc3ccccc23)c(=O)n(-c2ccccc2)n1C -1.1% [at 23.6 µM]
Cc1oc2c(O)c(O)ccc2c(=O)c1-c1cnn(-c2ccccc2)c1 -10.3%
O=c1oc2ccccc2cc1-c1csc(Cc2nc3c(s2)CCCC3)n1 8.5%
O=C(O)c1c[nH]c2ccc(S(=O)(=O)N3CCOCC3)cc12 -1.11%
COc1cccc2cc(-c3nc4c(s3)CCc3ccccc3-4)c(=O)oc12 8.58%
Cc1ccc(-c2nc(-c3cc4ccccc4oc3=O)sc2C)cc1 12.7%
CCCCn1c(CN2CCN(c3cccc(Cl)c3)CC2)nc2c1c(=O)n(C)c(=O)n2C 0.243% [at 23.6 µM]
Cc1c(C(=O)NCc2ccccc2F)oc2ccccc12 7.79%
O=NOc1ccc(/C=C/c2nccc3c2[nH]c2ccccc23)cc1 5.65%
Cc1cccc(NC(=O)c2nc[nH]c2C(=O)N[C@@H](CCCCNC(=O)OC(C)(C)C)C(=O)OC(C)(C)C)c1 -3.5%
COc1cc2cc(CN(Cc3nnnn3Cc3ccccc3)CC3CCCO3)c(=O)[nH]c2cc1OC (stereo not given) 6.87% [at 23.6 µM]
CCOc1c(Br)cc(CNc2ccc(N3CCOCC3)cc2)cc1OC -4.15%
CC(N=C(NC#N)Nc1ccncc1)C(C)(C)C (stereo not given) -1.81%
O=C(NN=C1c2ccccc2-c2ccccc21)c1cccc(S(=O)(=O)N2CCOCC2)c1 -1.65%
CCCCN1C[C@H](O)[C@@H](O)[C@H](O)[C@H]1CO -5.54%
O=C(CSc1ncc(C(F)(F)F)cc1Cl)N1CCN(S(=O)(=O)c2ccccc2)CC1 3.43%
CC1(C)CC(=O)c2cc(C(=O)NCc3ccco3)c(=O)n(-c3ccc(Cl)cc3)c2C1 3.72% [at 23.6 µM]
Cc1cc(/C=N/NC(=O)c2ccc(O)cc2)c(C)n1C1CC1 1.75%

outcome, inactive:
COc1ccc(/C=C/c2nnc(NC(=O)CSc3ccc(Cl)cc3)s2)cc1
